For 10 molecules, outcome and AC50 results are on record in PubChem BioAssay (EPA / NIEHS).

Results filed as inconclusive are left out. A structure can be active in one record and inactive in another. Activity calls are given as the source filed them. Rule for the calls: active = hit-call score of the fitted dose curve at least 0.9, where 1 is the maximum; inconclusive = response in the unintended direction; inactive = score below 0.9.

This experiment in a line: CCTE_Mundy_HCI_Cortical_NOG_NeuronCount: CCTE's Neurite Outgrowth Assay in rat cortical cells for Neuron Count, Mundy Lab (AID 2284236).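 Note: neurons counted by imaging betaIII-tubulin and Hoechst stained cortical cells; cells exposed to compound for about 48 hours before fixation.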 The method, then: CCTE_Mundy_HCI_Cortical_NOG is a multiplexed, cell-based-readout assay that uses rat primary cortical cells with measurements taken at 50.33 hours after chemical dosing in a microplate: 96-well plate.CCTE_Mundy_HCI_Cortical_NOG_NeuronCount is one of four components of the CCTE_Mundy_HCI_Cortical_NOG assay. It measures cell viability related to the number of neurons using High Content Imaging of fluorescently labelled markers.[…] Using a type of morphology reporter, loss -of-signal activity can be used to understand developmental effects.
Exposure starts 2 hours post-plating by adding 10 ul of the working solution to 90 ul of media in the wells for a 1/10 dilution. Forty-eight hours after chemical treatment cells are fixed by direct addition of 100 ul of warm (37C) Dulbecco's phosphate buffered saline (DPBS) fixative solution containing 8% paraformaldehyde, 8% sucrose, and 0.1% of 3 mg/ml Hoechst 33342 into each well. Primary antibodies are prepared by dilution in Immunocytochemical Staining Buffer (ISB), 10X Dulbecco's PBS, 0.1% Saponin, 5% Bovine Serum Albumin, 0.5% NaN3 (Sodium Azide) and betaIII-tubulin (rabbit anti-betaIII-tubulin, 1:800) followed by Alexa Fluor-488 secondary (1:500) to label neuronal cell bodies and neurites. A Cellomics ArrayScan VTi HCS Reader is used for automated image acquisition and analysis of neurite outgrowth.
By AC50 is commonly meant the concentration giving half of the maximal activity seen. Turning to `CC1(C)C(C=C(Cl)Cl)C1C(=O)OC(C#N)c1ccc(F)c(Oc2ccccc2)c1` (stereo unspecified), the result was inactive and the AC50 was 49.9 µM (active). For the molecule `CC[C@H](C)[C@H]1O[C@]2(C=C[C@@H]1C)C[C@@H]1C[C@@H](C/C=C(\C)[C@@H](O[C@H]3C[C@H](OC)[C@@H](O[C@H]4C[C@H](OC)[C@@H](O)[C@H](C)O4)[C@H](C)O3)[C@@H](C)/C=C/C=C3\CO[C@@H]4[C@H](O)C(C)=C[C@@H](C(=O)O1)[C@]34O)O2` (tested in a mixture with another compound), the AC50 is 13.3 µM (active). Still for that read-out and setting: next, `COP(=S)(OC)Oc1ccc([N+](=O)[O-])cc1`: 2.98 µM (active); `O=S1OCC2C(CO1)C1(Cl)C(Cl)=C(Cl)C2(Cl)C1(Cl)Cl` (stereo unspecified): 25.2 µM (active). Take `CC(C)N(C(=O)COc1nnc(C(F)(F)F)s1)c1ccc(F)cc1`: the molecule was classed as inactive.

Take `COP(=O)(OC)OC=C(Cl)Cl`: the molecule was called inactive. Same read-out and setting: next, `O=C(O)COc1ccc(Cl)cc1Cl`: “inactive”. With `CC1(c2ccc(Oc3ccccc3)cc2)OC(=O)N(Nc2ccccc2)C1=O` (stereo unspecified), the AC50 is 23.8 µM (active). With `O=C(O)C(F)(F)C(F)(F)C(F)(F)C(F)(F)C(F)(F)C(F)(F)C(F)(F)F`, the outcome was inactive. For the molecule `O=S(=O)(O)C(F)(F)C(F)(F)C(F)(F)C(F)(F)C(F)(F)C(F)(F)C(F)(F)C(F)(F)F`, the result was inactive.
